From PubChem BioAssay AID540303 (National Center for Advancing Translational Sciences (NCATS), 2011)
About 1,000 (0.3%) of roughly 330,000 compounds were called active. About 3% were inconclusive and are not listed. For the sample, actives were picked, then their nearest neighbours and some compounds at random. A number with no mark means an inactive call. Calls come from the whole dose curve; as a rule, active = well fitted inhibition curve with a large enough effect; inconclusive = small, poorly fitted or top-dose-only effect; inactive = no such curve, though single readings can be large or run the other way; tested in mouse RAW 264.7 cells.

Experiment: qHTS for Inhibitors of Cell Surface uPA Generation; note: nearly all actives have a fitted effect of over 55% in size
Conditions: cell surface uPA generation assay; series mostly up to 38.3 µM; activity change, negative = inhibition: at the top concentration
Source text: The overall objective of this project is to perform a quantitative high throughput screen (qHTS) to identify novel compounds that inhibit the generation of cell surface urokinase activity. The urokinase plasminogen activator (uPA) is one of the two primary endogenous systems that mediate plasminogen activation into plasmin. Members of this system, including uPA and its receptor (uPAR), are overexpressed in several malignant tumors. This system plays a major role in adhesion, migration, invasion and metastasis of cancer cells. Small molecule inhibitors of the uPA system will serve as probes to understand the molecular mechanisms of the uPA cascade and better understanding the microenvironmental circumstances that facilitate the activation of plasminogen by uPA, and finally may provide novel candidate agents for anticancer drug therapy.
[…] […] Upon inhibition of the uPA activation cascade, the subsequent cell surface uPA activity-dependent translocation of LF into the cytoplasm is inhibited. ATP-Lite is used to measure intracellular ATP concentrations, which remain increased if LF entry into the cytoplasm is inhibited. This validation assay was performed using a small set of validation compounds.
NIH Chemical Genomics Center [NCGC]
NIH Molecular Libraries Probe Centers Network [MLPCN]
Assay Submitter (PI): Thomas Bugge, National Institute of Dental and Craniofacial Research, NIH
Cultured RAW 264.7 were dispensed into 1536-well clear bottom, white walled tissue culture plates at a density of 4000 cells/well and were incubated overnight (12-16 h) at 37 C in a 5% CO2 incubator. Serially diluted compounds in 23 nl DMSO were added to cells. […] Compound and reagent-treated plates were incubated for 24 h at 37 C in a 5% CO2 incubator. Perkin Elmer ATPlitetrade mark 1 step (3 ul) was then added to each well. Luminescence was detected using a Perkin Elmer ViewLuxtrade mark plate reader.
1.Dispensing RAW 264.7 cells into 1536-well, white walled tissue culture plates at a density of 4000 cells/well (4 uL).
2.Incubation at 37 C in a 5% CO2 incubator overnight.
3.Serially diluting compounds (1:5 serial dilution; 0.0024 uM to […] final concentration) in 23 nl DMSO.
5.Incubating the compound and reagent-treated plates for 24 hours at 37 C in a 5% CO2 incubator.
6.Adding ATP-Lite (3 ul).
7.Reading plates by ViewLux with an exposure length of 5 seconds.
% is set by controls: 0 for no effect and ±100 for the full control effect; potency is the fitted concentration of half-maximal effect.

SMILES | activity change, negative = inhibition [%] | Potency
Oc1ccccc1CN1CCN(C(c2ccccc2)c2ccccc2)CC1 | 7.27 | 
CCCC(O)(c1ccccc1)C(c1ccccc1)c1ccccn1 (stereo unspecified) | 0.751 | 
O=C(Nc1ccccc1)Oc1cccc2cccnc12 | -8.43 | 
O=C(Cc1ccc([N+](=O)[O-])cc1)NCCc1ccc2c(c1)OCO2 | 0.328 | 
COc1cccc(/C=C/C(=O)Nc2ccc3c(c2)OCCO3)c1 |  | 2.82 µM (active)
COC(=O)CNC(=O)c1cc(-c2ccncc2)nc2ccccc12 | -0.0987 | 
COc1cc(/C=N\NC(=O)c2nonc2N)c(OC)cc1Br |  | 7.94 µM (active)
COc1ccc(-c2ccc3c(c2)C2CC3CCN2CCC#N)cc1 (stereo unspecified) | 11.7 | 
Cc1ccc(OCCNC(=O)c2cccc(S(=O)(=O)N3CCN(Cc4ccccc4)CC3)c2)cc1 | 0.842 | 
CC(=O)c1cccc(-c2ccc(CN3C(CC(C)C)C(=O)N(Cc4cn(CC5CCCCC5)nn4)CCS3(=O)=O)cc2)c1 (stereo unspecified) | -6.78 | 
CC(C=Cc1ccccc1)=NNS(=O)(=O)c1ccc([N+](=O)[O-])cc1 | -8.61 | 
O=C(CC(=O)c1cccnc1)c1ccccc1 | -2.47 | 
O=C(N/N=C/c1cccc(O)c1)c1cc2c(ccc3ccccc32)o1 | -9.76 | 
C=CCCC(=O)N1C[C@H]2CON(C)[C@H]2C[C@H]1c1cccc(Nc2ccccc2)c1 | 15.4 | 
O=C(Cn1cnc2c(OCc3ccccc3)ncnc21)NCc1nc2ccccc2[nH]1 | 20.3 | 
Cc1onc(-c2c(F)cccc2Cl)c1C(=O)Nc1cccc(S(=O)(=O)N2CCCCC2)c1 | -0.171 | 
c1ccc2c(c1)OC1OC2Oc2ccccc21 | 12.3 | 
Cc1oc2c(c1C(=O)N1CCOCC1)C(=O)c1ccccc1C2=O |  | 2.51 µM (active)
NC(=O)Nc1ccc(C(=O)OCC(=O)NC2CCCc3ccccc32)cc1 (stereo unspecified) | 2.72 | 

SMILES | activity change, negative = inhibition [%] | Potency
CCOc1ccccc1N1CCN(C(=O)c2ccc3[nH]c(C)c(C)c3c2)CC1 |  | 2.51 µM (active)
CNN/C(N=Cc1ccc([N+](=O)[O-])s1)=N\S(=O)(=O)c1cc(C)c(Cl)cc1SCc1ccccc1 | -1.55 | 
CCc1nc(Nc2ccc(NC(C)=O)cc2)c2oc3ccccc3c2n1 | 8.93 | 
O=C(CNC(=O)[C@@H]1Cc2ccccc2CN1)NC1CCCCC1 | -5.14 | 
NNc1cccc(C=Cc2ccccc2)cc1=O | -2.6 | 
O=S1(=O)CSCS(=O)(=O)C1 | 2.84 | 
CCCNC(=O)c1onc(CSc2ccc(F)cc2)c1C(=O)NC(C)C | 9.02 | 
CCN1/C(=C\c2ccc3ccccc3[n+]2CC)Sc2cc(C)ccc21 |  | 3.55 µM (active)
C[C@H](NC(=O)[C@@H]1Cc2ccccc2CN1C(=O)OC(C)(C)C)C(=O)NC1CCCC1 | 4.21 | 
CC(C)(C)OC(=O)N1CCC(C(=O)Nc2cccc(C(=O)NCCc3ccccc3)c2)CC1 | 21 | 
Cc1ccc(S(=O)(=O)N2CCC(C(=O)N3CCCCCCC3)CC2)cc1 | 2.24 | 
Cc1ccc2c(c1)C1CN(C)CCC1N2S(=O)(=O)c1cccc(F)c1 (stereo unspecified) | -0.281 | 
O=S(=O)(Cc1ccc(Cl)cc1Cl)c1ccc(Cl)cc1 | -13.8 | 
COc1ccc(C(=O)O/N=C(\N)c2ccccn2)cc1[N+](=O)[O-] | -7.26 | 
O=C(N/N=C/c1ccccn1)c1ccc(S(=O)(=O)N2CCCCCC2)cc1 | 5.59 | 
O=C(NN=Cc1ccccc1O)NN=Cc1ccccc1O | -13.6 | 
COc1cc(SC)ccc1C(=O)NCCOc1ccccc1Cl | -1.79 | 
COc1ccc(Br)cc1/C=N/Nc1ccc(S(=O)(=O)Nc2ccccc2C(=O)O)cc1[N+](=O)[O-] | 4.32 | 
Cc1cc(NC(=O)C(C)SCC(=O)Nc2cccc(S(=O)(=O)N3CCCCCC3)c2)no1 (stereo unspecified) | -16.5 | 

SMILES | activity change, negative = inhibition [%] | Potency
O=C(NCC1(N2CCCCC2)CCCCC1)c1cccc(S(=O)(=O)Nc2ccccc2Cl)c1 | 0.0097 | 
COc1ccc(C(=O)Nc2cccc(NC(=O)c3ccc(OC)cc3OC)n2)c(OC)c1 | 10.8 | 
COc1cccc2c1C(=O)c1c(O)c3c(c(O)c1C2=O)CC(O)(C(C)=NNC(=O)c1ccc(Cl)c(Cl)c1)CC3OC1CC(N)C(O)C(C)O1 (stereo unspecified) | -16.6 | 
NC(=S)NN=C1CCCC(C(F)(F)F)C1 (stereo unspecified) | -2.84 | 
O=C(NCCCn1ccnc1)c1ccccc1F | 1.64 | 
CC(NC(=O)CCC(=O)N1CCN(S(=O)(=O)c2ccc(Cl)cc2)CC1)c1ccccc1 (stereo unspecified) | -7.34 | 
COc1cc(C2c3cc4c(cc3C(O)C3COC(=O)C23)OCO4)cc(OC)c1OC (stereo unspecified) | -8.49 | 
O=c1c2ccccc2ncn1CCc1ccncc1 | -2.13 | 
CN(Cc1ccccc1)CC(O)COc1ccc(CNCc2cc3ccccc3s2)cc1 (stereo unspecified) |  | 10 µM (active)
Nc1ccc2[nH]c(=S)sc2c1 | 0.0587 | 
COc1ccc(OC)c(/C=C/C(=O)OCC(=O)Nc2ccc3c(c2)OCCO3)c1 | -8.9 | 
C/C(=N\Nc1ccc(Cl)nn1)c1ccccc1O | 0.477 | 
Cc1cccc(N2C(=O)c3cccnc3C2=O)c1 | 1.6 | 
COc1ccc(NC(=S)NC2CCS(=O)(=O)C2)cc1 (stereo unspecified) | 13.3 | 
CC1C(C)N(C(=O)CCl)c2ccccc2N1C(=O)CCl (stereo unspecified) | -9.43 | 
O=C(NCCCN1CCOCC1)c1ccc2c(c1)N(Cc1cccc(F)c1)C(=O)c1ccccc1S2 | 0.696 | 
C[C@@H](NC(=O)[C@@H]1Cc2ccccc2CN1)C(=O)NC1CCCC1 |  | 7.08 µM (active)
Cc1nc2cc(NC(=O)Nc3cccc(F)c3)ccc2n1C |  | 3.98 µM (active)
